# Assay results published in the supplement of paper PMC6522484.
# ± gives the standard deviation of the averaged measurements.
# Tested on: SW480
# Test: cell viability (CellTiter-Glo) relative to plate median (fraction of plate median); higher = more viable cells
# Conditions: 5 µM; treatment time 24 h; reporter: 7TFP
# Summary of the method: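 Library compounds, at a final 5 µM, stayed on reporter cells for 24 h. The cells were colorectal cancer lines stably transduced with lentiviral TCF/Wnt firefly luciferase reporters, seeded in 384-well plates 24 h before dosing. Firefly luciferase or CellTiterGlo luminescence from parallel plates was normalised to the plate median in webcellHTS2 (additive, no log transformation), and two independent replicates were averaged.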
row,Structure (SMILES),cell viability
1,Cc1cc(O)c(C)c(O)c1C(=O)O,0.996 ± 0.021
2,C[C@@H]1C(=O)O[C@H]2C[C@@]34[C@H]5C[C@@H](C(C)(C)C)[C@]36[C@@H](OC(=O)[C@@H]6O)O[C@@]4(C(=O)O5)[C@]21O,0.99 ± 0.015
3,COC(=O)[C@@H]1[C@H]2C[C@H]3c4[nH]c5ccccc5c4CCN3C[C@@H]2CC[C@@H]1O,1.005 ± 0.0071
4,CC(=O)O[C@@H]1C=C[C@]2(C)C(C[C@@H](OC(C)=O)[C@]3(C)C4=CC(=O)O[C@H](c5ccoc5)[C@@]4(C)CCC23)C1(C)C (stereo partly specified),1.03 ± 0.014
5,CC(C)CCC[C@@H](C)C1CC[C@H]2[C@@H]3CCC4CC(=O)CC[C@]4(C)[C@H]3CC[C@]12C (stereo partly specified),1.02 ± 0.021
6,CC(=O)Nc1ccc(OC(=O)c2ccccc2O)cc1,0.978 ± 0.074
7,C=C(C)[C@@H]1C[C@H]2O[C@](O)(C/C(C)=C\C(=O)/C=C(/C)C[C@@H]3OC(=O)[C@]24O[C@@H]34)[C@H]1O [bipinnatolide F],0.94 ± 0.074
8,CC12CC3CC(C)(C1)CC(N)(C3)C2,1.02 ± 0.014
9,COc1ccc(-c2oc3cc(OC)c(OC)c(OC)c3c(=O)c2OC)cc1OC,1.06 ± 0.092
10,CCC1(C)OC(=O)N(C)C1=O (stereo unspecified),0.908 ± 0.0028
11,CCOC(=O)C(C)(C)Oc1ccc(Cl)cc1,0.971 ± 0.055
12,Cc1cc(O)c2c(c1)C(=O)c1cccc(O)c1C2=O,0.936 ± 0.013
13,"NC(C(=O)O)C(O)C(=O)O (stereo not drawn) [d,l-threo-3-HYDROXYASPARTIC ACID]",0.949 ± 0.044
14,COc1ccc2c(c1)OC/C(=C\c1ccc(OC)c(O)c1)C2=O,1.03 ± 0.035
15,Cn1c(=O)[nH]c2ncn(C)c2c1=O,1.02
16,CN(C)C(=O)Nc1ccc(Cl)c(Cl)c1,0.966 ± 0.042
